Reference: PubChem BioAssay (Tox21)
Inconclusive results are not listed. Where a call stands in place of a potency, no number is given. Calls of active or inactive are those of the source. Unless noted, calls follow the shape of the dose curve; as a rule, active = well fitted curve in the direction sought with a large enough effect in the repeat runs; inconclusive = weak or mixed curves; inactive = no such curve, though single readings can be large; an effect the other way counts as inactive or inconclusive.

Tests used:
[1] = qHTS assay to identify aromatase inhibitors - cell viability counter screen (AID 743084);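 also: cells stimulated with testosterone during compound exposure; nearly all actives have a fitted effect of over 55% in size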; also: potency is read from the fitted curve at half-maximal effect
[2] = target: Aryl hydrocarbon receptor (Homo sapiens) (UniProt P35869); assay: qHTS assay to identify small molecule that activate the aryl hydrocarbon receptor (AhR) signaling pathway (AID 743085); also: nearly all actives have a fitted effect of over 15% in size; also: potency is read from the fitted curve at half-maximal effect;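 as to activation: HG2L7.5c1 human HepG2 liver cells with stably integrated DRE-driven firefly reporter; series mostly up to about 70 µM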
Outline: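 Reporter assay in engineered HepG2 line HG2L7.5c1, whose plasmid carries twenty dioxin responsive elements upstream of firefly luciferase. Treatment lasted 24 h at 37C; ONE-Glo luminescence gauged induction.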

[3] = qHTS assay to identify small molecule that activate the aryl hydrocarbon receptor (AhR) signaling pathway - cell viability counter screen (AID 743086);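 also: HepG2 liver cells carrying the AhR DRE luciferase reporter; series mostly up to about 70 µM; nearly all actives have a fitted effect of over 45% in size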
Outline: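 HepG2-AhR-luc (HG2L7.5c1) cells, 4000/well, treated 24 h at 37 C with compound; viability measured as CellTiter-Fluor fluorescence after 30 min in the same wells as the luciferase read.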

[4] = qHTS assay to identify small molecule antagonists of the peroxisome proliferator-activated receptor gamma (PPARg) signaling pathway - cell viability counter screen (AID 743194); also: nearly all actives have a fitted effect of over 55% in size
Outline: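 Cytotoxicity counter screen in PPARg-bla HEK293H cells, same wells as reporter assay. Compounds plus 50 nM rosiglitazone (final) for 17 h at 37 C, then viability read by CellTiter-Glo luminescence.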

[5] = qHTS assay for small molecule agonists of the antioxidant response element (ARE) signaling pathway (AID 743202; active = well fitted activation curve with a large enough effect in the signal ratio in the repeat runs, not every such curve was filed as active; the % refers to the signal ratio; also: potency is read from the fitted curve at half-maximal effect)
Outline: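 Agonist mode reporter screen: HepG2 cells with ARE-controlled beta-lactamase are incubated with test compounds for 16 h at 37 C, and beta-lactamase activity is measured as fluorescence of cleaved B/G FRET substrate.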

[6] = qHTS assay for small molecule agonists of the antioxidant response element (ARE) signaling pathway - cell viability counter screen (AID 743203; calls by dose curve; also: nearly all actives have a fitted effect of over 55% in size; also: potency is read from the fitted curve at half-maximal effect)
Outline: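 Compounds in DMSO were pinned onto ARE-bla HepG2 cells plated 5 hrs earlier at 2,000 cells/well. Sixteen hours later at 37C/5% CO2, CellTiter-Glo was added and luminescence measured after 30 min at room temperature.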

[7] = qHTS assay for small molecule activators of the heat shock response signaling pathway - cell viability counter screen (AID 743209); also: nearly all actives have a fitted effect of over 50% in size
Outline: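 Counter screen for cytotoxicity in HeLa HSE-bla reporter cells. Treatment was 5 h at 37 C; viability was detected by luminescent ATP assay (CellTiter-Glo) in the same wells as the beta-lactamase read.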

[8] = qHTS assay for small molecule activators of the heat shock response signaling pathway (AID 743210; active = well fitted activation curve with a large enough effect in the signal ratio in the repeat runs, with a control signal flat, not every such curve was filed as active; the % refers to the signal ratio; also: potency is read from the fitted curve at half-maximal effect;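 as to activation: HeLa cells with beta-lactamase reporter driven by heat shock elements; series mostly up to about 63 µM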)
Outline: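 Quantitative high-throughput format using an engineered HeLa line in which heat shock response elements drive beta-lactamase; after 5 h with compound, cells received a B/G FRET substrate and fluorescence was read.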

[9] = target: Peroxisome proliferator-activated receptor gamma (Homo sapiens) (UniProt P37231); assay: qHTS assay to identify small molecule agonists of the peroxisome proliferator-activated receptor gamma (PPARg) signaling pathway (AID 743094; active = well fitted activation curve with a large enough effect in the signal ratio in the repeat runs, not every such curve was filed as active; the % refers to the signal ratio)
Outline: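 Following 5 h plating at 37C, PPARg-bla HEK293H cells receive compound or DMSO for 17 h; fluorescence intensity is recorded after LiveBLAzer B/G loading for 1 h at room temperature.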

[10] = target: Peroxisome proliferator-activated receptor gamma (Homo sapiens) (UniProt P37231); assay: qHTS assay to identify small molecule antagonists of the peroxisome proliferator-activated receptor gamma (PPARg) signaling pathway (AID 743191; calls by dose curve; also: series mostly up to about 63 µM; nearly all actives have a fitted effect of over 30% in size)
Outline: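 GeneBLAzer PPARg UAS-bla HEK293H cells, 5 h post-plating, exposed to compounds 17 h at 37C. LiveBLAzer B/G FRET substrate added for 1 h at room temperature; beta-lactamase reporter read by fluorescence intensity.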

Sequence of Aryl hydrocarbon receptor (Homo sapiens) (P35869 whole entry, looked up): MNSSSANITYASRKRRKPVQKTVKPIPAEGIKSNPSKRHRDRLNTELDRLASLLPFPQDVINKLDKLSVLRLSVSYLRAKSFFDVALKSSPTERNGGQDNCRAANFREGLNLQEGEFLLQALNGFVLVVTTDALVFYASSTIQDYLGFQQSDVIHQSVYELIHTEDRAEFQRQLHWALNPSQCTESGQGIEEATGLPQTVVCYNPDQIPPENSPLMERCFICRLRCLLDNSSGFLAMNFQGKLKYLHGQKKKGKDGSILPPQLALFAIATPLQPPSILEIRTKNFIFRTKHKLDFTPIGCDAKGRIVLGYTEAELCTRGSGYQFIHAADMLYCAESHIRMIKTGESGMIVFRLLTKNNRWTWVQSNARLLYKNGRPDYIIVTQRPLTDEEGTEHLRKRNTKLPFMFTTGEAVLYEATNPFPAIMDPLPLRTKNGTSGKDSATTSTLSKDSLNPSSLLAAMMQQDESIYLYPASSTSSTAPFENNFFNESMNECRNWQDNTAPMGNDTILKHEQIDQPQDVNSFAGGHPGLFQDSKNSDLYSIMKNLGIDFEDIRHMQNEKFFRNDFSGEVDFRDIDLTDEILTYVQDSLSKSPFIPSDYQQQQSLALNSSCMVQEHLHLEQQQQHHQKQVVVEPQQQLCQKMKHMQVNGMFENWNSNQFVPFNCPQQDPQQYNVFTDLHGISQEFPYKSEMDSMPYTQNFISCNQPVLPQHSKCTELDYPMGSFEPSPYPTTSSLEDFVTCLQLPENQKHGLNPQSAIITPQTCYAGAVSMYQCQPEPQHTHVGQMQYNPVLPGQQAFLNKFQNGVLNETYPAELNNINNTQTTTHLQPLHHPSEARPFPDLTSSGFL
Sequence of Peroxisome proliferator-activated receptor gamma (Homo sapiens) (P37231 whole entry, looked up): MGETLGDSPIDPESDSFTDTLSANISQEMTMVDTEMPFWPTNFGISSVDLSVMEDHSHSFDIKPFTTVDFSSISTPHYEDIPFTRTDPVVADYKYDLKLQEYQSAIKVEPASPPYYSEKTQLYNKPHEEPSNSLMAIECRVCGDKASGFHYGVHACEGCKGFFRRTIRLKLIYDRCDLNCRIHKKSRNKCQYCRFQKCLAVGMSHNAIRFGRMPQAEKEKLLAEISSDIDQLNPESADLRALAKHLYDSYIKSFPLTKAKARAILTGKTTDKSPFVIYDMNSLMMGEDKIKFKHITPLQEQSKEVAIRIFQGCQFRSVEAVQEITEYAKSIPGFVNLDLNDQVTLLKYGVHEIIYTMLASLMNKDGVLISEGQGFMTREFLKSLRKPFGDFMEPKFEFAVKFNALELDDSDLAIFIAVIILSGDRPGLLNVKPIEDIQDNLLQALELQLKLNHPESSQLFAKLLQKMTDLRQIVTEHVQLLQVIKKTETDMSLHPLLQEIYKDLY

| Structure (SMILES) | Potency [1] | Potency [2] | outcome [3] | Potency [4] | Potency [5] | Potency [6] | outcome [7] | Potency [8] | Potency [9] | Potency [10] |
| --- | --- | --- | --- | --- | --- | --- | --- | --- | --- | --- |
| CCCCCOc1ccc(C2SC(=O)NC2=O)cc1OCC (stereo not drawn) | inactive | 29.8 µM (active) | inactive | inactive | inactive | inactive | inactive | inactive | – | – |
| CCOc1ccc(OCC)c(Cl)c1 | inactive | inactive | – | – | inactive | inactive | inactive | – | inactive | inactive |
| CCOC(=O)[C@H](CCc1ccccc1)N[C@@H](C)C(=O)N1Cc2cc(OC)c(OC)cc2C[C@H]1C(=O)O | inactive | 9.44 µM (active) | inactive | – | – | – | inactive | inactive | – | inactive |
| CC(C)(C)C1CCCCC1=O (stereo not drawn) | inactive | inactive | inactive | inactive | inactive | inactive | inactive | inactive | – | – |
| CN1[C@@H]2CC[C@H]1CC(OC(=O)c1c[nH]c3ccccc13)C2 (stereo partly drawn) | inactive | inactive | – | inactive | inactive | inactive | inactive | – | inactive | inactive |
| CCCCC(=O)O[C@]1(C(=O)CO)[C@H](C)C[C@H]2[C@@H]3CCC4=CC(=O)C=C[C@]4(C)[C@@]3(F)[C@@H](O)C[C@@]21C | inactive | inactive | inactive | inactive | – | inactive | inactive | inactive | – | – |
| CC(C)NCC(O)COc1ccc(CCOCC2CC2)cc1 (stereo not drawn) | inactive | inactive | inactive | inactive | inactive | inactive | inactive | inactive | – | – |
| COc1ccc2nc(NC(=O)Nc3ccccc3)sc2c1 | inactive | 10.6 µM (active) | – | – | – | inactive | inactive | – | inactive | inactive |
| O=C(O)CN(CCN(CC(=O)O)CC(=O)O)CCN(CC(=O)O)CC(=O)O | inactive | inactive | inactive | inactive | – | inactive | inactive | inactive | – | inactive |
| CCOC(=O)COc1ccc2c(c1)CC(NCC(O)c1cccc(Cl)c1)CC2 (stereo not drawn) | 21.9 µM (active) | inactive | – | – | – | 48.9 µM (active) | inactive | – | inactive | inactive |
| CN1CCN(C2=Nc3cc(F)ccc3Cc3ccccc32)CC1 | inactive | inactive | – | inactive | – | inactive | inactive | inactive | inactive | inactive |
| C[C@@H]1CN(c2c(F)c(F)c3c(=O)c(C(=O)O)cn(C4CC4)c3c2F)C[C@H](C)N1 | inactive | inactive | – | – | – | inactive | inactive | inactive | inactive | inactive |
| CO[Si](C)(C)OC | inactive | inactive | – | – | inactive | inactive | inactive | inactive | inactive | inactive |
| O=C1CCCCCCCCCCC(=O)OCCO1 | inactive | inactive | – | inactive | inactive | inactive | inactive | – | inactive | inactive |
| O=[N+]([O-])c1nccn1CO[C@@H](CO)[C@H](O)CO | inactive | inactive | – | inactive | inactive | inactive | inactive | inactive | inactive | inactive |
| C=O | inactive | inactive | inactive | inactive | inactive | inactive | inactive | – | – | – |

| Structure (SMILES) | Potency [1] | Potency [2] | outcome [3] | Potency [4] | Potency [5] | Potency [6] | outcome [7] | Potency [8] | Potency [9] | Potency [10] |
| --- | --- | --- | --- | --- | --- | --- | --- | --- | --- | --- |
| Cc1c(-c2ccccc2)oc2c(C(=O)OCCN3CCCCC3)cccc2c1=O | inactive | inactive | – | inactive | inactive | inactive | inactive | inactive | inactive | inactive |
| O=S(=O)(O)C(F)(F)F | inactive | inactive | – | inactive | – | inactive | inactive | inactive | inactive | inactive |
| CC1=C(CC(=O)O)c2cc(F)ccc2/C1=C\c1ccc(S(C)(=O)=O)cc1 | inactive | inactive | inactive | inactive | – | inactive | inactive | inactive | – | – |
| C[C@]12C(=O)OC(=O)[C@H]1[C@H]1C=C[C@@H]2C1 | inactive | inactive | – | inactive | inactive | inactive | inactive | – | inactive | inactive |
| CC1(O)CSC(C)(O)CS1 (stereo not drawn) | inactive | inactive | inactive | inactive | – | inactive | inactive | inactive | – | inactive |
| NCCCN1CCN(CCCN)CC1 | inactive | inactive | inactive | – | inactive | inactive | inactive | inactive | – | – |
| CS(=O)(=O)c1ccc([C@@H](O)[C@@H](CF)NC(=O)C(Cl)Cl)cc1 | inactive | inactive | – | inactive | inactive | inactive | inactive | inactive | inactive | inactive |
| CCCCNC(=S)NCCCC | inactive | inactive | – | – | – | inactive | inactive | 23.6 µM (active) | inactive | inactive |
| CC(C)(C)c1cccc(O)c1 | inactive | inactive | – | inactive | inactive | inactive | inactive | – | inactive | inactive |
| CCCCCCCCCCCCOCCOS(=O)(=O)O | inactive | inactive | inactive | inactive | – | inactive | inactive | – | – | inactive |
| O=C(O)c1ccccc1Nc1cc(Cl)ccc1C(=O)O | inactive | inactive | inactive | inactive | inactive | – | inactive | – | – | – |
| O=C1CCC(C2CCCCC2)CC1 | inactive | inactive | inactive | – | – | – | inactive | inactive | inactive | – |
| CC(=O)OC1C2(C)CCC(C2)C1(C)C (stereo not drawn) | inactive | inactive | – | inactive | – | – | inactive | inactive | inactive | inactive |
| CC1=C2[C@H](/C=C(\C)C(=O)O)CC[C@@H](C)[C@H]2CC1 | inactive | inactive | inactive | inactive | – | inactive | inactive | – | – | – |
| NS(=O)(=O)c1cc(-c2nn[nH]n2)c(NCc2cccs2)cc1Cl | inactive | inactive | inactive | inactive | 10.6 µM (active) | – | inactive | inactive | – | – |
| CCCN(CCC)C(=O)C(CCC(=O)O)NC(=O)c1ccccc1 (stereo not drawn) | inactive | inactive | – | inactive | inactive | inactive | inactive | inactive | inactive | inactive |
